Measured values: article PMC12864922, “TDP-43 directly inhibits mRNA accumulation in neurites through modulation of mRNA stability”
Whole data set: some 9,900 sequences, median “r (bound/input frequency ratio)” near 0.7, cut for the highest 2% near 6.5. The sample holds the highest values, similar sequences and a random draw of the others, so the mix is not that of the screen.

B1: ENSMUSG00000022095.194|Fam160b2 (ssRNA)
RNA: GGGAGUUCUACAGUCCGACGAUCGCUUCGAUAUCCGCAUGCUAGGCCAGAGCCCCUUUUGCUUCCUUUUCCUGCCCAUGCCACCUCUCGAAGCCGGGCACAGGUUGCCAGGAGGUGACAUGAAAGAGGAGGAAACUCCAUGACCUCUACAUCCCCCGCAGUCCUCCCAGCGGGGGAGGACUUCUCUGCUGCUCCGAAGAACAUCAUGCACUCCUGUGUGUGUGUGUGAGUGUGUGUGUGUGUGUGUGUGUGUGUGUGUGUGUAUGUGUGUGUAUAUGUGUGUGUGUGUGUGUAUGUGUGUGUGCUCUUGCGGUCGCACUAGUGUGGAAUUCUCGGGUGUCAAGG
B2: ENSMUSG00000022095.184|Fam160b2|231:244;246:260 (ssRNA)
RNA: GGGAGUUCUACAGUCCGACGAUCGCUUCGAUAUCCGCAUGCUACAGGCAUUACCUCACAACAGGCCUGCAGUUGUUGGCUUCCCUCCUGGGCAAGGAGGAGCAGGCCAGAGCCCCUUUUGCUUCCUUUUCCUGCCCAUGCCACCUCUCGAAGCCGGGCACAGGUUGCCAGGAGGUGACAUGAAAGAGGAGGAAACUCCAUGACCUCUACAUCCCCCGCAGUCCUCCCAGCGGGGGAGGACUUCUCUGCUGCUCCGAAGAACAUCAUGCACUCCACACACACACACACACACACACACACACACCUCUUGCGGUCGCACUAGUGUGGAAUUCUCGGGUGUCAAGG
B3: ENSMUSG00000022095.191|Fam160b2 (ssRNA)
RNA: GGGAGUUCUACAGUCCGACGAUCGCUUCGAUAUCCGCAUGCUACCUGGGCAAGGAGGAGCAGGCCAGAGCCCCUUUUGCUUCCUUUUCCUGCCCAUGCCACCUCUCGAAGCCGGGCACAGGUUGCCAGGAGGUGACAUGAAAGAGGAGGAAACUCCAUGACCUCUACAUCCCCCGCAGUCCUCCCAGCGGGGGAGGACUUCUCUGCUGCUCCGAAGAACAUCAUGCACUCCUGUGUGUGUGUGUGAGUGUGUGUGUGUGUGUGUGUGUGUGUGUGUGUGUAUGUGUGUGUAUAUGUGUGUGUGCUCUUGCGGUCGCACUAGUGUGGAAUUCUCGGGUGUCAAGG
B4: ENSMUSG00000022095.184|Fam160b2 (ssRNA)
RNA: GGGAGUUCUACAGUCCGACGAUCGCUUCGAUAUCCGCAUGCUACAGGCAUUACCUCACAACAGGCCUGCAGUUGUUGGCUUCCCUCCUGGGCAAGGAGGAGCAGGCCAGAGCCCCUUUUGCUUCCUUUUCCUGCCCAUGCCACCUCUCGAAGCCGGGCACAGGUUGCCAGGAGGUGACAUGAAAGAGGAGGAAACUCCAUGACCUCUACAUCCCCCGCAGUCCUCCCAGCGGGGGAGGACUUCUCUGCUGCUCCGAAGAACAUCAUGCACUCCUGUGUGUGUGUGUGAGUGUGUGUGUGUGUGCUCUUGCGGUCGCACUAGUGUGGAAUUCUCGGGUGUCAAGG
B5: ENSMUSG00000022095.186|Fam160b2 (ssRNA)
RNA: GGGAGUUCUACAGUCCGACGAUCGCUUCGAUAUCCGCAUGCUACACAACAGGCCUGCAGUUGUUGGCUUCCCUCCUGGGCAAGGAGGAGCAGGCCAGAGCCCCUUUUGCUUCCUUUUCCUGCCCAUGCCACCUCUCGAAGCCGGGCACAGGUUGCCAGGAGGUGACAUGAAAGAGGAGGAAACUCCAUGACCUCUACAUCCCCCGCAGUCCUCCCAGCGGGGGAGGACUUCUCUGCUGCUCCGAAGAACAUCAUGCACUCCUGUGUGUGUGUGUGAGUGUGUGUGUGUGUGUGUGUGUGUGUGCUCUUGCGGUCGCACUAGUGUGGAAUUCUCGGGUGUCAAGG
B6: ENSMUSG00000022095.193|Fam160b2 (ssRNA)
RNA: GGGAGUUCUACAGUCCGACGAUCGCUUCGAUAUCCGCAUGCUAGGAGCAGGCCAGAGCCCCUUUUGCUUCCUUUUCCUGCCCAUGCCACCUCUCGAAGCCGGGCACAGGUUGCCAGGAGGUGACAUGAAAGAGGAGGAAACUCCAUGACCUCUACAUCCCCCGCAGUCCUCCCAGCGGGGGAGGACUUCUCUGCUGCUCCGAAGAACAUCAUGCACUCCUGUGUGUGUGUGUGAGUGUGUGUGUGUGUGUGUGUGUGUGUGUGUGUGUAUGUGUGUGUAUAUGUGUGUGUGUGUGUGUAUGUGCUCUUGCGGUCGCACUAGUGUGGAAUUCUCGGGUGUCAAGG
B7: ENSMUSG00000022095.186|Fam160b2|219:232;234:260 (ssRNA)
RNA: GGGAGUUCUACAGUCCGACGAUCGCUUCGAUAUCCGCAUGCUACACAACAGGCCUGCAGUUGUUGGCUUCCCUCCUGGGCAAGGAGGAGCAGGCCAGAGCCCCUUUUGCUUCCUUUUCCUGCCCAUGCCACCUCUCGAAGCCGGGCACAGGUUGCCAGGAGGUGACAUGAAAGAGGAGGAAACUCCAUGACCUCUACAUCCCCCGCAGUCCUCCCAGCGGGGGAGGACUUCUCUGCUGCUCCGAAGAACAUCAUGCACUCCACACACACACACACACACACACACACACACACACACACACACCUCUUGCGGUCGCACUAGUGUGGAAUUCUCGGGUGUCAAGG
B8: ENSMUSG00000022095.192|Fam160b2 (ssRNA)
RNA: GGGAGUUCUACAGUCCGACGAUCGCUUCGAUAUCCGCAUGCUACAAGGAGGAGCAGGCCAGAGCCCCUUUUGCUUCCUUUUCCUGCCCAUGCCACCUCUCGAAGCCGGGCACAGGUUGCCAGGAGGUGACAUGAAAGAGGAGGAAACUCCAUGACCUCUACAUCCCCCGCAGUCCUCCCAGCGGGGGAGGACUUCUCUGCUGCUCCGAAGAACAUCAUGCACUCCUGUGUGUGUGUGUGAGUGUGUGUGUGUGUGUGUGUGUGUGUGUGUGUGUAUGUGUGUGUAUAUGUGUGUGUGUGUGUGCUCUUGCGGUCGCACUAGUGUGGAAUUCUCGGGUGUCAAGG
B9: ENSMUSG00000022095.183|Fam160b2 (ssRNA)
RNA: GGGAGUUCUACAGUCCGACGAUCGCUUCGAUAUCCGCAUGCUACGGCGCCAGGCAUUACCUCACAACAGGCCUGCAGUUGUUGGCUUCCCUCCUGGGCAAGGAGGAGCAGGCCAGAGCCCCUUUUGCUUCCUUUUCCUGCCCAUGCCACCUCUCGAAGCCGGGCACAGGUUGCCAGGAGGUGACAUGAAAGAGGAGGAAACUCCAUGACCUCUACAUCCCCCGCAGUCCUCCCAGCGGGGGAGGACUUCUCUGCUGCUCCGAAGAACAUCAUGCACUCCUGUGUGUGUGUGUGAGUGUGUGUGCUCUUGCGGUCGCACUAGUGUGGAAUUCUCGGGUGUCAAGG
B10: ENSMUSG00000022095.185|Fam160b2 (ssRNA)
RNA: GGGAGUUCUACAGUCCGACGAUCGCUUCGAUAUCCGCAUGCUAUUACCUCACAACAGGCCUGCAGUUGUUGGCUUCCCUCCUGGGCAAGGAGGAGCAGGCCAGAGCCCCUUUUGCUUCCUUUUCCUGCCCAUGCCACCUCUCGAAGCCGGGCACAGGUUGCCAGGAGGUGACAUGAAAGAGGAGGAAACUCCAUGACCUCUACAUCCCCCGCAGUCCUCCCAGCGGGGGAGGACUUCUCUGCUGCUCCGAAGAACAUCAUGCACUCCUGUGUGUGUGUGUGAGUGUGUGUGUGUGUGUGUGUGCUCUUGCGGUCGCACUAGUGUGGAAUUCUCGGGUGUCAAGG

Each binder was assayed against TDP-43 (Homo sapiens, UniProt Q13148 1-414) (assay: RNA Bind-n-Seq with designed 260-mer pool; 25 mM Tris-HCl, 150 mM KCl, 3 mM MgCl2, BSA (printed 500 mg/mL), 20 units/mL SUPERase IN; pH not stated; 500 nM RNA pool, 1 h, 4 C; TDP-43 5, 50, 500 nM; high values mean tight binding). Settings: protein: recombinant; tags: SBP (GST cleaved off with PreScission; pGEX-GST-SBP).
How it was run: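 Duplicate measurements used two independent batches of recombinant SBP-tagged TDP-43, which was captured on streptavidin beads at 5, 50 or 500 nM. The beads were incubated with 500 nM of an in vitro-transcribed 260-nt 3′ UTR oligo pool for 1 h at 4 °C in 25 mM Tris-HCl, 150 mM KCl, 3 mM MgCl2, BSA and SUPERase IN. After washing, biotin elution, reverse transcription, PCR amplification and sequencing, binding was expressed as R: each oligo's normalized read abundance in the bound sample over its abundance in input.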

TDP-43, sequence (Q13148 whole entry): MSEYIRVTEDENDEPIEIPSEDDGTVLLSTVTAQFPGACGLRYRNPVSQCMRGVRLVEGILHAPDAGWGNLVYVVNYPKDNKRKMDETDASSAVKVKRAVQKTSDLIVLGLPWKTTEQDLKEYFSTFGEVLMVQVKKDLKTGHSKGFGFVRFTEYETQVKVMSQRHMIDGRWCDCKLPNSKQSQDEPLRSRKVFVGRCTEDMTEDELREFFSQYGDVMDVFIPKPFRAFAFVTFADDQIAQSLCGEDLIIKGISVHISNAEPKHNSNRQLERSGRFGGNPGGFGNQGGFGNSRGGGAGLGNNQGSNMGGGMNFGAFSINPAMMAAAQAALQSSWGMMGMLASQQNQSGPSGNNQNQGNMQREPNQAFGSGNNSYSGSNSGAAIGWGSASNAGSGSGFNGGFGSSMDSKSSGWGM

| Binder | binding signal |
| --- | --- |
| B1 | 7.48 R (bound/input frequency ratio) |
| B2 | 3.13 R (bound/input frequency ratio) |
| B3 | 5.73 R (bound/input frequency ratio) |
| B4 | 3.46 R (bound/input frequency ratio) |
| B5 | 6.14 R (bound/input frequency ratio) |
| B6 | 8.43 R (bound/input frequency ratio) |
| B7 | 2.91 R (bound/input frequency ratio) |
| B8 | 8.2 R (bound/input frequency ratio) |
| B9 | 1.73 R (bound/input frequency ratio) |
| B10 | 4.85 R (bound/input frequency ratio) |
